Shown are actives, neighbours in structure and some others; about 11% of the full set was active somewhere.
Coupling enz = coupling enzyme interference in Giardia aldolase counter-screen; coupling enzyme system counterscreen, AmpLite Red fluorescence; activity change, negative = inhibition, % at 58.2 µM, hits read low; 290,000 compounds, 0.67% hits; AID 2472; in the data active means activity change below about -30%
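Fluorescence at 525 nm excitation and 598 nm emission measured inhibition of the coupled detection system without aldolase. Compounds (at 57.5 uM final) were preincubated 10 min at room temperature with coupling enzyme reagent before a 20 min substrate/AmpLite Red step.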
Sfp PPTase inh = inhibitors of Bacillus subtilis Sfp phosphopantetheinyl transferase; 310,000 compounds, 3.5% hits; Potency, µM, hits mostly inhibitors; Biochemical Sfp PPTase activity, qHTS; Q9F4F7;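 further: the enzyme is Sfp with the accession as filed and its product quenches rhodamine fluorescence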
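Fluorescence-quenching assay with 15 nM Sfp, 5 uM rhodamine-CoA and 12.5 uM BHQ-2-labelled ybbR peptide in pH 7.6 Hepes/MgCl2 buffer. Enzyme was pre-incubated with compound for 15 min at room temperature. Rate was taken from the 30-min fluorescence change (525/598 nm).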
Tau FP inhib = blocks human tau fibril formation measured by polarization. K18 P301L tau heparin fibrillization, Alexa594 FP, 6 h. Potency, µM (top dose mostly 57.7 µM), hits mostly inhibitors. 280,000 compounds, 0.39% hits. AID 1468; further: nearly all actives have a fitted effect of over 55% in size
Target sequence (P10636 561-689 P618L limits assumed): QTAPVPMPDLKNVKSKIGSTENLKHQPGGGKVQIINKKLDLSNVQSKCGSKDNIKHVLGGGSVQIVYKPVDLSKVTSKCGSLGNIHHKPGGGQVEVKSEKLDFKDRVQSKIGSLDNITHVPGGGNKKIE
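Quantitative HTS format: compounds meet 15 uM recombinant K18 P301L tau and Alexa 594-tau tracer in 100 mM sodium acetate pH 7; 20 uM heparin triggers fibrillization at 37 C over 6 hr; FP gives the signal.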
Tau fluor counter = counter-screen for tau fibril formation inhibitors; Potency, µM (titrated, usually from 57.7 µM); 280,000 compounds, 0.93% hits; tau K18 P301L Alexa594 fluorescence, heparin fibrillization; AID 1463; further: nearly all actives have a fitted effect of over 55% in size
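Human K18 P301L tau (15 uM unlabeled plus 0.24 uM Alexa 594-labeled, final) in 100 mM sodium acetate pH 7 was mixed with compound and 20 uM heparin and incubated 6 hr at 37 C.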
Tau ThT inhib = inhibitors of human tau fibril formation, thioflavin T binding; P10636; AID 1460; Potency, µM (series often up to 57.4 µM), usual class: inhibitors; 270,000 compounds, 2.1% hits; recombinant tau K18 P301L (four-repeat tau fragment), heparin-induced fibrillization, ThT fluorescence; further: nearly all actives have a fitted effect of over 55% in size
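Tau K18 P301L fragment (15 uM unlabeled plus 0.24 uM Alexa 594-labeled) in 100 mM sodium acetate pH 7 with compound, fibrillization induced by 20 uM heparin for 6 hr at 37 C. Thioflavin T (30 uM) added, fluorescence read after 1 hr (ex 450, em 510 nm).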
G9a inh = blocks human histone lysine methyltransferase G9a. Q96KQ7. G9a H3K9 monomethylation, AlphaScreen, 2 h. Potency, µM (titrated, usually from 102 µM), usual class: inhibitors. 350,000 compounds, 8.8% hits. AID 504332; further: nearly all actives have a fitted effect of over 75% in size
Target sequence (Q96KQ7 913-1193 limits assumed): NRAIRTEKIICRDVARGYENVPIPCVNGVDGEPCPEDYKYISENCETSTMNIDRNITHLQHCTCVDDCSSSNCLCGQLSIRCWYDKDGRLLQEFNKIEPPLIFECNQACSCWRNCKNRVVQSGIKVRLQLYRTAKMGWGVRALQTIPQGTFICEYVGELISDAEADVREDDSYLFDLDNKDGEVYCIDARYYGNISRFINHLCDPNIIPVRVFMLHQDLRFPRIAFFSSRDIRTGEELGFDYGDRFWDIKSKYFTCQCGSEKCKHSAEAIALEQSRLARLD
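Step 1: enzyme (final 20 nM) with compound, 15 min RT. Step 2: substrate peptide 500 nM and SAM 20 uM, 2 h RT. Step 3: anti-H3K9me1 antibody and AlphaScreen beads, 10 min, then plate read.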
Numbers stand for hits; n = inactive; u = inconclusive; x = not tested or not shown; ! = not active in a repeat; [ ] = remark or other dose. Unless noted, the call rests on the fitted dose curve; in most records, active means well fitted curve in the direction sought with a large enough effect; inconclusive means small, poorly fitted or top-dose-only effect, or another doubt; inactive means no such curve, though single readings can be large; an effect the other way counts as inactive or inconclusive.

SMILES | Coupling enz | Sfp PPTase inh | Tau FP inhib | Tau fluor counter | Tau ThT inhib | G9a inh
Cc1cc2c(c(=O)n1Cc1ccccc1)C1O[C@](c3ccsc3)(Cc3ccccc31)O2 | n | n | x | x | x | x
CCn1c(SCC(=O)NNC(=S)Nc2ccc(C)cc2)nnc1-c1ccc(Cl)cc1 | n | n | n | n | n | 10µM
O=C(Nc1nc2ccc(F)cc2s1)c1nc(S(=O)(=O)Cc2ccccc2F)ncc1Cl | x | x | n | n | 10µM | n
COc1ccccc1C(=O)NCCC(=O)NCc1cccs1 | x | x | x | x | x | n
CO[C@H]1COC(=O)C/C=C\[C@H](C)COC(=O)[C@@H](C)NC(=O)C/C=C\[C@@H]1C | n | n | n[11.6 µM] | n[11.6 µM] | n[11.5 µM] | x
COc1ccc(CN2CCN(c3ccccn3)CC2)c(OC)c1C | n | u | n | n | n | x
CCOC(=O)c1cnc(SCc2nc(N)nc(Nc3ccc(C)cc3)n2)nc1N | n | n | n | n | u | 18µM
COc1ccc(C(=O)NCCS(=O)(=O)NCCc2ccccc2)cc1 | x | x | x | x | x | n[0.501 µM]
O=C1N=c2ccccc2=C1c1sc(NS(=O)(=O)c2ccccc2)nc1O | n | n | n | u | 7.1µM | 50µM
O=C(CCCCn1c(=O)c2ccccc2n(CC(=O)Nc2ccc(F)cc2F)c1=O)NCc1ccccc1Cl | x | x | n | n | n | n
O=S(=O)(Nc1nccs1)c1cnc(Cl)c(Br)c1 | n | 50.1µM | n | n | n | n
CCCCCCOC(=O)Sc1nc2ccccc2o1 | n | 45µM | n | n | u | u
COc1cc(Cl)c(C)cc1Nc1nc2ccccc2n2cnnc12 | x | x | n | n | n | n
COc1ccc(Oc2ncc3nc(-c4cc(F)cc(F)c4)c(=O)n(C[C@H]4CCCO4)c3n2)cc1 | n | n | x | x | x | n[0.501 µM]
O=C(O)CSc1ccnc2cc(Cl)ccc12 | n | 56µM | n | n | x | 56µM
COc1ccc(-c2cc(C(=O)Oc3cccc(C)c3C)c3ccccc3n2)cc1 | x | x | n | n | n | n
Cc1cccc(C(=O)Nc2cccc(NC(=O)c3ccccc3)c2)c1 | n | n | x | x | x | x
O=C(OCc1cc(=O)n2c(n1)sc1ccccc12)c1ccc(O)cc1O | n | n | n | n | u | u
CSCC[C@H](NC(=O)N1CCn2c1nc1ccccc12)C(=O)NCc1ccco1 | n | n | x | x | x | 79.4µM
CC1CCCN(CCCNC(=O)c2ccc3c(c2)N(Cc2ccc(Cl)cc2)C(=O)c2ccccc2S3(=O)=O)C1 (centres undefined) | x | x | n | u | n | u
COc1cc([N+](=O)[O-])ccc1NC(=O)Oc1ccc(NC(C)=O)cc1 | n | n | n | n | n | n
Cc1ccc(N2CCN(S(=O)(=O)c3ccc(C)cc3)CC2)cc1 | n | n | x | x | x | n
O=C(c1ccc(CSc2nc3ccncc3n2Cc2ccccc2F)cc1)N1CCCCC1 | x | x | n | n | n | n
COC(=O)C1(C(=O)OC)CC2=CC(CC2=O)Cc2ccccc2[C@@H]1C[N+](=O)[O-] (some centres undefined) | n | n | n | n | n | x
O=C(/C=C/c1cccc(Cl)c1)NCCc1ccccc1 | n | 20µM | n | n | n | n
SMILES | Coupling enz | Sfp PPTase inh | Tau FP inhib | Tau fluor counter | Tau ThT inhib | G9a inh
O=C1N=c2ccccc2=C1c1sc(NS(=O)(=O)Cc2ccccc2)nc1O | n | n | n | n | 7.9µM | n
O=Cc1ccccc1OCc1ccc2c(c1)OCO2 | n | n | x | x | x | x
CCN(CC)c1ccc(NC(=O)CCNS(=O)(=O)c2ccc3c(c2)CCC(=O)N3)c(C)c1 | n | n | x | x | x | 40µM
CCOc1ccc(C(=O)c2ccc(OC)c(O)c2O)cc1 | n | n | u | u | 15.8µM | n[2.33 µM]
CCOc1ccc(C(=O)CN2CCN(S(=O)(=O)c3ccc(F)cc3)CC2)cc1 | n | n | n | n | n | u
Cc1oc(-c2cccc(Cl)c2)nc1CSc1nc2ncccc2[nH]1 | x | x | n | n | n | u
CCOC(=O)c1sc(Nc2nc(C)cc(C)n2)nc1C | n | u | n | n | n | n
CCc1cc2cc(C)c(C)cc2nc1SCC(=O)NNC(=O)c1ccco1 | n | n | n | n | n | n
CCOC(=O)c1ccc(N2C(=O)c3n[nH]c(-c4ccco4)c3C2c2ccc(O)c(OC)c2)cc1 (centres undefined) | x | x | u | u | u | 22µM
CC(O)Cn1c(N2CCCC2)nc2c1c(=O)[nH]c(=O)n2C (centres undefined) | n | n | x | x | x | n
Cc1sc2nc(CSCC(=O)Nc3ccccc3C#N)[nH]c(=O)c2c1C | n | 79.4µM | n | n | u | u
Cc1cc(Br)ccc1NC(=O)CNC(=O)Cc1ccc(S(=O)(=O)N2CCOCC2)s1 | x | x | x | x | x | n[0.501 µM]
CCCC(=O)Nc1nc(C)c(C(C)=O)s1 | n | n | n | n | n | n
CCOc1cccc2sc(NN)nc12 | n | n | u | 14.1µM[quencher] | 20µM | 12.6µM
Cc1ccc(-n2nc3c(=O)n(CC(=O)NCCC(C)C)nc(C)c3c2C)cc1 | x | x | n | n | n | n
COc1ccc(C2(C(=O)Nc3ccc(S(=O)(=O)Nc4nc(C)cc(C)n4)cc3)CCCC2)cc1OC | n | n | n | n | n | 50.1µM
Cc1ccc(C(NC(=O)N2CCCC2)C(Cl)Cl)cc1F (centres undefined) | n | n | n | n | n | 35µM
Cc1ccc(F)cc1NC(=O)CSCc1nc2sc(C)c(C)c2c(=O)[nH]1 | x | x | x | x | x | 39.8µM
CN(CC(=O)Nc1cccc(F)c1)C(=O)c1cc(=O)[nH]c2ccccc12 | x | x | x | x | x | 8.91µM
CCCC(C)C(=O)Nc1nc(C)c(-c2csc(Nc3ccccc3OC)n2)s1 (centres undefined) | n | u | u | u | u | 7.94µM
CCOC(=O)c1ccc(-n2c(C)ccc2C)cc1 | n | n | n | n | n | n
O=c1c2ccccc2nc(N/N=C/c2c(O)ccc3ccccc23)n1O | n | 39.8µM | n | u | 11.2µM | u
CC(C)C(NC(=O)/C(=C/c1ccco1)NC(=O)c1ccc(Br)o1)C(=O)O (centres undefined) | n | u | x | x | x | 22µM
O=[N+]([O-])c1ccc(CSc2ccccn2)cc1 | n | n | x | x | x | n
O=C(CNc1cccc2ccccc12)c1ccc([N+](=O)[O-])cc1 | n | n | u | u | 14.1µM | 3.55µM
O=C(Nc1nnc(S(=O)(=O)N2CCCCCC2)s1)c1ccccc1Cl | n | n | n | u | u | 10µM!

Source: PubChem (National Center for Advancing Translational Sciences (NCATS))
